According to PubChem BioAssay (NCI):
This is part of a sample that, as a whole, favours compounds with a hit. Of some 79,000 tested, about 15% had one in any assay. Unmarked numbers belong to inactive results. Cut-off read from the data, not from the text of the source: active = growth inhibition above about 70%; inactive = the rest.

Test: NCI Yeast Anticancer Drug Screen. Data for the sgs1 mgt1 strain (AID 161);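 note: 0% = growth of cultures given vehicle only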
Conditions: S. cerevisiae sgs1 mgt1 strain, at 50.0 µM, hits give high values
Outline: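 Inhibition of yeast growth, normalised to vehicle-treated controls, is reported for a strain bearing genetic alterations in DNA damage repair.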

| Structure (SMILES) | growth inhibition |
| --- | --- |
| O=C1OC(/C=C/c2ccccc2)=NC/1=C\C=C\c1ccccc1 | 14.9% |
| CCCOC(=O)CCCC1=NC2=CC=CC3=NC(C)=NC(=N1)N23 | -7.45% |
| CCCCOS(=O)OCCCC | -6.1% |
| NC(=O)C1=CNCCC1 | -6.35% |
| Cc1[nH]n(C(=O)c2ccc(Cl)cc2)c(=O)c1/C=C1\C(O)=CC(=O)c2ccccc21 | 18.7% |
| Cc1cc(C)c(S(=O)(=O)c2cccs2)c(C)c1 | -8.25% |
| CCCCOC(OCCCC)C(OCCCC)OCCCC | 19.8% |
| O=C(OCc1ccccc1C1CSCSC1)c1cc(C(=O)OCc2ccccc2C2CSCSC2)c(C(=O)OCc2ccccc2C2CSCSC2)cc1C(=O)OCc1ccccc1C1CSCSC1 | -10.6% |

Test: NCI Yeast Anticancer Drug Screen. Data for the cln2 rad14 strain (AID 165);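 note: 0% = growth equal to vehicle treated cultures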
Conditions: S. cerevisiae cln2 rad14 strain, at 50.0 µM, hits give high values
Outline: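 Growth of compound-exposed yeast (cln2 rad14 genotype) measured and expressed as inhibition relative to vehicle.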

| Structure (SMILES) | growth inhibition |
| --- | --- |
| O=C(O)/C=C/C(=O)Nc1ccc(Cl)cc1C(=O)c1ccccc1 | 0.4% |
| c1ccc(CNCCN(Cc2ccccc2)Cc2ccccc2)cc1 | -11.8% |
| COc1ccc(OC)c(C(C)=O)c1 | 1.75% |
| CCO/C(C)=C(/C(C)=O)C(=O)NC1CCCCC1 | 9.75% |
| Fc1ccc(-c2cc(-c3ccc(F)cc3)cc(-c3ccc(F)cc3)c2)cc1 | 14.2% |
| CCN(C(=O)c1ccc([N+](=O)[O-])cc1)C(c1ccccc1)P(=O)(c1ccccc1)c1ccccc1 (centres undefined) | -37% |
| O=[N+]([O-])c1ccc(C2ON2C2CCCCC2)cc1 (centres undefined) | -22.3% |
| NCc1ccccc1F | 13.7% |
| NC(CCC(=O)NC(CSCNC(=O)Nc1ccc(Cl)cc1)C(=O)NCC(=O)O)C(=O)O (centres undefined) | -13.7% |
| O=C(O)CCNCCCCNCCC(=O)O | -1.5% |
| COc1ccc(/C=N\S(=O)(=O)c2ccc(OC)cc2)cc1 | 8.8% |
| O=C(N/N=C\c1cccnc1)Nc1ccc(N=Nc2ccccc2)cc1 | -9.2% |
| N=c1oc2ccc([N+](=O)[O-])cc2cc1C(=O)NCc1ccccc1 | 3.95% |
| CCOC(OCC)C(O)c1ccccc1 (centres undefined) | -15% |
| COC(=O)CC1(CC(=O)O)SCCS1 | 2.9% |
| CCOC(=O)/C(CC)=N\O | 3.25% |
| Cc1cc2nc(NN)[nH]c2cc1C | -10% |
| CSc1nc(NC2OCC(O)C(O)C2O)cc(=O)n1C (centres undefined) | -4.9% |

| Structure (SMILES) | growth inhibition |
| --- | --- |
| CC(O)CN1c2ccccc2Sc2ccc(Cl)cc21 (centres undefined) | 17.1% |
| COc1cc(CNc2nc3ccccc3n2Cc2ccccc2)cc(CN2CCOCC2)c1O | 33.3% |
| N#Cc1c2c([nH]c(=O)c1C#N)CCCC2 | 9.15% |
| O=C(/C=C\c1ccc([N+](=O)[O-])cc1)c1ccccc1 | -28.3% |
| O=C(O)CC1C(=O)OC2C3COC(=O)c4cc(O)c(O)c(O)c4-c4c(cc(O)c(O)c4O)C(=O)OC2C(OC(=O)c2cc(O)c(O)c4c2C1C(O)C(=O)O4)C(OC(=O)c1cc(O)c(O)c(O)c1)O3 (centres undefined) | 5.15% |
| CN(C)c1ccc(-c2c(C#N)c(N)[nH]c(=S)c2C#N)cc1 | 6.35% |
| COC(=O)C1=C(C)N(NC(N)=O)C2(N)N(NC(N)=O)C(C)=C(C(=O)OC)C12C#N (centres undefined) | 5.8% |
| O=C(CCC(O)c1ccccc1)c1ccccc1 (centres undefined) | -10.9% |
| NCCCNCCCCNC(=O)C(O)NC(=O)CC(O)CCCCN=C(N)N (centres undefined) | 16.8% |
| CC(C)CCCC(C)[C@H]1CC[C@H]2[C@@H]3CC[C@H]4C[C@@H](CCC=C(c5cc(Cl)c(O)c(C(=O)OC(C)C)c5)c5cc(Cl)c(O)c(C(=O)OC(C)C)c5)CC[C@]4(C)[C@H]3CC[C@]12C (some centres undefined) | 18.7% |
| CC1NC(C)SC(C)S1 (centres undefined) | -16.1% |
| NC(CCCC(N)C(=O)c1ccccc1)C(=O)c1ccccc1 (centres undefined) | -15.5% |
| O=c1[nH]c2ccccc2c(=O)n1CCCN1CCN(c2cccc(Cl)c2)CC1 | -23.4% |
| Cc1c(C)c(C)c(CNNC(=S)Nc2ccc(S(=O)(=O)N3CCCCC3)cc2)c(C)c1C | 8.6% |
| O=C1OC(/C=C/c2ccccc2)=NC/1=C\C=C\c1ccccc1 | 14.2% |
| CCCOC(=O)CCCC1=NC2=CC=CC3=NC(C)=NC(=N1)N23 | -45.1% |
| CCCCOS(=O)OCCCC | 13.2% |
| NC(=O)C1=CNCCC1 | 12.3% |
